Reference: PubChem BioAssay (NCI)
“And” between values parts separate entries of the source, which are not always exact repeats. Identical values can stand only once. This is part of a sample that, as a whole, favours compounds with a hit. Of some 79,000 tested, about 15% had one in any assay. Values without a mark were called inactive. The source made the active and inactive calls. Cut-off read from the data, not from the text of the source: active = growth inhibition above about 70%; inactive = the rest.

What was measured:
[1] = NCI Yeast Anticancer Drug Screen. Data for the rad50 strain (AID 155);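 note: 0% = growth of vehicle-only cultures of the same strain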; details: S. cerevisiae rad50 strain growth inhibition; at 50.0 µM; hits give high values
In short: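 DNA repair mutant yeast, compound exposure, growth read-out; inhibition is taken relative to vehicle.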

[2] = NCI Yeast Anticancer Drug Screen. Data for the mec2-1 strain (AID 157); details: S. cerevisiae mec2-1 strain, at 50.0 µM, hits give high values
In short: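 Test agents were screened against the mec2-1 yeast strain, with defined DNA repair or cell cycle alteration. Growth was scored as inhibition against vehicle-only controls.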

[3] = NCI Yeast Anticancer Drug Screen. Data for the sgs1 mgt1 strain (AID 161);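 note: 0% = growth of cultures given vehicle only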; details: S. cerevisiae sgs1 mgt1 strain, at 50.0 µM, hits give high values
In short: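 Read-out: growth inhibition vs vehicle controls. Cells: mutant yeast strain deficient in DNA damage repair.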

[4] = NCI Yeast Anticancer Drug Screen. Data for the cln2 rad14 strain (AID 165);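 note: 0% = growth equal to vehicle treated cultures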; details: S. cerevisiae cln2 rad14 strain, at 50.0 µM, hits give high values
In short: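 Growth of compound-exposed yeast (cln2 rad14 genotype) measured and expressed as inhibition relative to vehicle.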

[5] = NCI Yeast Anticancer Drug Screen. Data for the bub3 strain (AID 167); details: S. cerevisiae bub3 mutant strain, at 50.0 µM, hits give high values
In short: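 In this screen, a yeast mutant lacking normal mitotic checkpoint function is challenged with compound. Relative growth versus vehicle gives the inhibition value.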

[6] = NCI Yeast Anticancer Drug Screen. Data for the mlh1 rad18 strain (AID 175); details: S. cerevisiae mlh1 rad18 strain growth inhibition; at 50.0 µM; hits give high values
In short: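 In this whole-cell yeast screen, a strain with altered DNA damage repair is challenged with compound, and its growth is measured against matched vehicle-treated controls.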

Compound	growth inhibition [1]	growth inhibition [2]	growth inhibition [3]	growth inhibition [4]	growth inhibition [5]	growth inhibition [6]
CCOP(=S)(N/N=C/c1ccc(C)s1)OCC	-19.3%	-27.2%	5.45%	-12.3%	7.65%	-30.8%
CCOC(OCC)C(CC)[Se]c1ccccc1 (centres undefined)	4.45%	-9.6%	13.4%	0.6%	2.7%	-7.9%
CCC[C@H]1CCCCN1	27.1%	12.7%	23.4%	18.9%	-13%	3.6%
CS/C([S-])=N/N=C(C)C.CS/C([S-])=N/N=C(C)C.[Pt+2]	9.1%	1.45%	0.7%	-41.3%	-0.8%	-9.9%
NC(=S)c1cc(N(CCCl)CCCl)c([N+](=O)[O-])cc1[N+](=O)[O-]	22.4%	-0.25%	8.85%	8.85%	-11.6%	-22.5%
CC(C)(C)C(=O)CC(=O)C(C)(C)C.[Cl][Sb]1([Cl])[c]2ccccc2Cc2cccc[c]21	-1.05%	23.9%	20.1%	-13.8%	0.75%	8.95%
C=CCc1cc(-c2cc(CC=C)c(O)c(CN(CCCl)CCCl)c2)cc(CN(CCCl)CCCl)c1O	41.5%	49.8%	47.1%	43.1%	60%	44.1%
Cc1nc2ccc(Br)cc2c(=O)n1-c1ccc(N)cc1	-25.9%	-2.4%	-28.1%	16.2%	-8.2%	5.8%
CC1(C)N=C(N)N=C(N)N1c1ccc(CCc2ccc(S(=O)(=O)F)c(Cl)c2)c(Cl)c1	99.2% (active)	99.7% (active)	99.8% (active)	98.7% (active)	99.2% (active)	99.7% (active)
CC(C)N1CC(COc2cccc3ccccc23)OP1(=O)N(CCCl)CCCl (centres undefined)	97% (active)	98.7% (active)	52%	98.3% (active)	98.4% (active)	98.4% (active)
COc1cc(C(N)Cc2ccccc2)ccc1O (centres undefined)	-9.85%	1%	-1.25%	-33.1%	26.6%	4.6%
CC1(C)C2CC[C@@]1(C)C(=O)C2Br (some centres undefined)	24.9%	25.6%	-1.6%	7.55%	23.9%	-8.7%
CO[C](=[W])c1ccccc1.[C-]#[O+].[C-]#[O+].[C-]#[O+].[C-]#[O+].[C-]#[O+]	12.2%	-0.6%	-2.3%	1.55%	1.05%	-4.1%
Oc1cccc2cccnc12.[Cr]	6%	-0.65%	-7.65%	-7%	-16.9%	-9.65%
O=[N+]([O-])c1ccc(OCc2ccc(Cl)c(S(=O)(=O)F)c2)c(Cl)c1	-18.1%	-8.3%	29.8%	-24.4%	20.7%	24.1%
O=C(O)c1cc(I)cc(I)c1I	-5.55%	-16.1%	-34.5%	-70.2%	1.25%	12.7%
[Fe+5].[O-][Cl+3]([O-])([O-])O.[O-]c1ccccc1C=NCCN1CC1.[O-]c1ccccc1C=NCCN1CC1	1.8%	16%	30.1%	0.3%	37%	22.2%
N.N.N.N.N.N.[I-].[Os]	23.5%	1.45%	5.4%	7.6%	1.25%	-2%
Brc1ccc2nncc(N3CC3)c2c1	-13.2%	-16.6%	4.55%	8.5%	-9.3%	-20.6%
O=[N+]([O-])c1ccc(CCl)cc1	16.4%	30.5%	10.7%	-15%	-23.9%	26.6%

Compound	growth inhibition [1]	growth inhibition [2]	growth inhibition [3]	growth inhibition [4]	growth inhibition [5]	growth inhibition [6]
CN(C(=[Se])[Se]C(=[Se])N(C)C1CCCCC1)C1CCCCC1	19.4%	5%	8.35%	18.4%	0.4%	12.6%
NC(P(=O)(O)O)P(=O)(O)O	4.15%	-1.2%	16.7%	15.3%	18.4%	7.1%
O=C(O)[C@@H]1C2CCC(C[C@@H]1O)N2C(=O)c1ccccc1 (some centres undefined)	-12.8%	-3.55%	2.85%	-33.5%	-15.4%	-1.2%
CCOP(=S)(OCC)OCC1OC(OC)C2OC(C)(C)OC12 (centres undefined)	-26.2%	1.9%	-2.45%	-35.4%	11.8%	4.4%
NCCN.NCCN.[Cl-].[O]=[Re]=[O]	-8.05%	-8.55%	6.4%	-62.5%	-22.4%	-0.6%
Cn1c(O)c(N=O)c(=O)n(C)c1=O	29.4% and 20.9%	9.85% and -9.05%	-0.6% and 8.4%	7.75% and -1.1%	-9.85% and -6.3%	-13.7% and 13.4%
O=C(O)c1cc(C(=O)O)cc(S(=O)(=O)F)c1	13.5%	3.75%	19.6%	10.6%	-4.05%	7.5%
CP(O)(=S)C1CCCCC1 (centres undefined) (tested in a mixture with another compound)	26.8%	1.1%	-4.85%	5.3%	18.7%	13.8%
O=C([O-])CN(CCN(CC(=O)[O-])CC(=O)O)CC(=O)O.[Fe+5].[Na+]	-12.6%	-13.3%	0.35%	-35.8%	-2.85%	-8.4%
O=C(O)C(=O)C(Cl)Br (centres undefined)	4.95%	-8.75%	-2.5%	-18%	2.35%	0.65%
NNC(=S)NN	4.95%	4.3%	1.7%	-15.4%	-2.6%	35.6%
CCCCC(CC)COP(OCC(CC)CCCC)OCC(CC)CCCC.[Cl][Sn][Cl] (centres undefined)	-8.1%	16.1%	14.9%	-10.4%	-6.2%	21%
CC(C)N(C#N)C(C)C	16.6%	-0.75%	1.85%	9.6%	0.25%	6.25%
COC1C(O)C(C)OC(O[C@@H]2C[C@H]3CC[C@@H]4[C@H](CC[C@]5(C)[C@@H](C6=CC(=O)OC6)CC[C@]45O)[C@@]3(C)[C@H](O)C2)C1O (some centres undefined)	1.4%	-12.5%	-3.55%	-6.35%	1%	3.8%
Cc1cc(N(CCCl)CCCl)ccc1C=Nc1ccccc1F	8.3%	-5.4%	3.6%	-40.4%	6.85%	0.5%
O=C(CN1CCOCC1)c1ccccc1	-1.55% and -6.6%	-4.1% and -13.4%	-2.65% and -9.4%	3.55% and -42%	-3.85% and -14.3%	-1.85% and -22.9%
Brc1ccc(NP(Br)(c2ccccc2)(c2ccccc2)c2ccccc2)cc1	52.8%	5.6%	58%	11.8%	11.9%	20.1%
CC1=C/C(=N\[Se]c2ccccc2)C(=O)C(C)=C1	43.7%	27.4%	24%	-9.05%	47.4%	36.3%
C/C=C/CC1(C(C)C)C(=O)NC(=O)NC1=O	8.6% and 18.7%	11.2% and 8%	-4.2% and 10.8%	3.8% and 10.6%	-1.25% and 1.2%	-1.65% and 8.4%
